According to ChEMBL document CHEMBL1157539, “Thousands of chemical starting points for antimalarial lead identification” (Nature, 2010):

test system: Plasmodium falciparum; assay: GSK_TCMDC: Inhibition of Plasmodium falciparum Dd2 in whole red blood cells, using parasite LDH activity as an index of growth. Test compounds present at 2uM; type: functional

Q: With `CC(C)N1CCC(N(Cc2ccc(-c3ccc(C(F)(F)F)cc3)cc2)C(=O)Cn2c(SCc3cccc(F)c3F)cc(=O)c3c2CCC3)CC1.O=C(O)C(O)C(O)C(=O)O` as the compound, how does the Inhibition read?
A: 42%

Q: With `COc1c(C2CCN(CCCCNC(=O)c3ccc(-c4ccc(C#N)cc4)nc3)CC2)ccc2c1CCCC2` as the compound, how does the Inhibition read?
A: 67%

Q: Which Inhibition does the source give for `Cc1cc(Cc2ccc(S(=O)(=O)c3cc4c(cc3O)CCN(C)CC4)cc2)ccc1Cl.Cl` here?
A: 12%

Q: `Cc1ccc(-n2cc(CNCCc3nc(C)c[nH]3)c(-c3ccc(F)cc3)n2)cc1` was tested. Which Inhibition did it give?
A: 12%

Q: How did the Inhibition turn out when `O=C(N[C@@H](CC1CCCCC1)C(=O)NC1CC1)c1ccc(O)c(-c2cccc(C(F)(F)F)c2)c1` was run?
A: 47%

Q: Which Inhibition does the source give for `O=C(Nc1ccccc1F)N(CCCn1ccnc1)Cc1csc(-c2ccc(CNCc3ccccc3)cc2)n1.O=C(O)C(F)(F)F` here?
A: 26%

Q: `Clc1ccc2c(N3CCCNCC3)ccnc2c1` was tested. Which Inhibition did it give?
A: 99%

Q: Which Inhibition does the source give for `O=C(NC1CCN(Cc2ccc3c(c2)OCCO3)CC1)c1ccc(-c2cccc(C(F)(F)F)c2)s1.O=C(O)C(F)(F)F` here?
A: 35%

Q: How did the Inhibition turn out when `O=c1cc(NCCCNCc2cc(C(F)(F)F)ccc2Cl)[nH]c2ccccc12` was run?
A: 20%

Q: How did the Inhibition turn out when `O=C(O)C(F)(F)F.O=S(=O)(NCCN1CCCC1)c1cccc(-c2ccc(CNCc3ccsc3)cc2)c1` was run?
A: 31%

Q: `Brc1cc(CNCCCNc2nc3ccccc3[nH]2)sc1Br.Cl` was tested. Which Inhibition did it give?
A: 21%

Q: With `NCCCNc1ccnc2cc(Cl)ccc12` as the compound, how does the Inhibition read?
A: 25%

Q: With `COc1ccccc1CC1CCCN(C2CCC(NC(=O)c3cc4ccccc4[nH]3)CC2)C1` (stereo not given) as the compound, how does the Inhibition read?
A: 21%

Q: For `O=C(NCc1ccc(C(=O)NCc2cccc3ccccc23)cc1)c1ccc(O)c(-c2ccc(Cl)c(Cl)c2)c1`, which Inhibition is on record?
A: 31%

Q: With `C[C@H](Cc1ccc(OCCNC[C@H](O)c2cccc(Cl)c2)cc1)NC[C@H](O)c1ccc(Cl)c(Cl)c1.O` as the compound, how does the Inhibition read?
A: 64%

Q: `N=C(N)NCCCN(Cc1ccccc1)c1ccc(Cl)cc1.O=S(=O)(O)O` was tested. Which Inhibition did it give?
A: 98%

Q: With `NC(=O)c1cnc2cc(-c3ccncc3)cc(Nc3ccc(NC(=O)C4CCCCC4)cc3)c2c1` as the compound, how does the Inhibition read?
A: 99%

Q: Which Inhibition does the source give for `CS(=O)(=O)NCCCNCc1ccc(-c2ccc(-c3nc4cc(C(F)(F)F)ccc4[nH]3)s2)cc1.O=C(O)C(F)(F)F` here?
A: 73%

Q: `CN(C)CCNC(=O)c1csc(Nc2ccc(Cl)c(Cl)c2)n1` was tested. Which Inhibition did it give?
A: 100%

Q: `C[C@H](Cc1ccc(OCCCCCOc2ccc(C[C@@H](C)NC[C@H](O)c3cccc(Cl)c3)cc2)cc1)NC[C@H](O)c1cccc(Cl)c1.Cl` was tested. Which Inhibition did it give?
A: 100%

Q: For `Cc1[nH]c(C)c(-c2ccc(-c3ccc(OC(F)(F)F)cc3)cc2)c(=O)c1Cl`, which Inhibition is on record?
A: 97%

Q: How did the Inhibition turn out when `Cc1nc2c(=O)sc3ccccc3c2n1Cc1ccccc1` was run?
A: 26%

Q: Which Inhibition does the source give for `O=C(Nc1ccccc1)Nc1cccc(-c2nn3c(OCCN4CCCC4)cccc3c2-c2ccncc2)c1` here?
A: 98%

Q: With `CC(=O)N(C)/N=C/[C@H](CCc1ccccc1)NC(=O)[C@H](CC(C)C)NC(=O)c1cccc(OCCN2CCOCC2)c1` as the compound, how does the Inhibition read?
A: 65%

Q: With `CCC(C)(C)n1c(C)cc2c3c(N)nc(N)nc3ccc21` as the compound, how does the Inhibition read?
A: 85%

Q: For `C[C@H](Cc1ccc(CCc2ccc(C[C@@H](C)NC[C@H](O)c3cccc(Cl)c3)cc2)cc1)NC[C@H](O)c1cccc(Cl)c1.Cl`, which Inhibition is on record?
A: 92%

Q: `N#Cc1ccc(N[C@@H](CC2CCCCC2)C(=O)NCc2cc(F)c(F)cc2F)c2ccccc12.O=C(O)C(F)(F)F` was tested. Which Inhibition did it give?
A: 39%

Q: Which Inhibition does the source give for `COc1ccc2c(=O)c3ccc(OC)cc3[nH]c2c1` here?
A: 75%

Q: How did the Inhibition turn out when `COc1ccc(-c2cccc(NC(=O)c3ccc(Cl)cc3)c2)cc1CN(C)CCN(C)C.O=C(O)C(F)(F)F` was run?
A: 61%

Q: With `COc1ccc(CCn2c(=N)c(C(=O)NC3CCCC3)cc3c(=O)n4ccccc4nc32)cc1` as the compound, how does the Inhibition read?
A: 34%

Q: `CN1CCN(c2ccnc3ccc(NC(=O)Cc4ccc(Br)c5ccccc45)cc23)CC1` was tested. Which Inhibition did it give?
A: 99%

Q: Which Inhibition does the source give for `CC(C)CC(C)NC(=O)C1Cc2c([nH]c3ccc(F)cc23)C2(CCN(Cc3ccccc3)CC2)N1` (stereo not given) here?
A: 49%

Q: Which Inhibition does the source give for `Cn1nccc1C(=O)NCCNCc1cccc(-c2cccc(-c3nc4cc(C(F)(F)F)ccc4[nH]3)c2)c1.O=C(O)C(F)(F)F` here?
A: 99%

Q: Which Inhibition does the source give for `Brc1ccc(Nc2nc(NCC3CCCO3)c3ccccc3n2)cc1` (stereo not given) here?
A: 99%

Q: With `CCNc1nc(OCC(F)(F)F)nc(N(c2ccccc2)c2ccccc2)n1` as the compound, how does the Inhibition read?
A: 83%

Q: Which Inhibition does the source give for `OC(c1ccccc1)C1CN(CCc2ccccc2)CCC1(O)c1ccccc1` (stereo not given) here?
A: 92%

Q: For `COc1ccc(F)cc1-c1ccc(C(=O)N2CCCN(c3ccc(C#N)cn3)CC2)cc1`, which Inhibition is on record?
A: 100%

Q: How did the Inhibition turn out when `O=C(Nc1ccc(CCNCc2ccccc2)cc1)Nc1ccc(OC(F)(F)F)cc1.O=C(O)C(F)(F)F` was run?
A: 22%

Q: For `Cc1sc(CNCCCNc2cc(=O)c3ccccc3[nH]2)cc1Br`, which Inhibition is on record?
A: 83%

Q: `O=C(O)C(F)(F)F.c1ccc(CCNc2ccnc(Nc3ccc4[nH]nnc4c3)n2)cc1` was tested. Which Inhibition did it give?
A: 95%
